Screening results deposited in PubChem BioAssay by National Center for Advancing Translational Sciences (NCATS).
ALOX12 inh – blocks human arachidonate 12S-lipoxygenase; Potency, µM (top dose mostly 108 µM), for the others: at the highest dose activity change, negative = inhibition, hits mostly inhibitors; P18054; AID 1671190; purified 12hLO, xylenol orange hydroperoxide absorbance; actives 1.1% (n = 580,000); further: potency means the concentration at half of the fitted maximal effect; on the % scale 0 is the no-effect control and ±100 the full control effect
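Hydroperoxide product was detected by ferrous iron/xylenol orange as the 573 to 405 nm absorbance ratio. Arachidonic acid at 40 uM (final) was turned over for 30 min at room temperature by 150 nM human 12hLO, pH 7.0 Hepes buffer, after 15 min compound preincubation.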
A549 viability – counter-screen for Nrf2 inhibitors: cytotoxicity in A549 cells | A549 ARE-Fluc cells, CellTiter-Fluor viability, 18-24 h | Potency, µM (doses to about 46 µM), without a hit: at the highest dose activity change, negative = cytotoxicity, usual class: inhibitors | AID 504648 | actives 0.16% (n = 390,000); further: potency means the concentration at half of the fitted maximal effect; on the % scale 0 is the no-effect control and ±100 the full control effect
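Cytotoxicity counterscreen: CellTiter-Fluor fluorescence was measured in A549 ARE_Fluc cells after 18-24 h of compound exposure in a concentration series. The subsequent BugLite luminescent read reports ARE-luciferase activity.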
LDHA block – LDHA (human) enzyme inhibition | purified LDHA, NADH/diaphorase-resazurin fluorescence; stronger effect = lower value | activity change, % (values are at about 110 or 230 µM) | P00338 | actives 0.15% (n = 480,000) | AID 1347041; in the data active means activity change below about -30%; inconclusive means mostly about -25% to -30%;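 further: plate controls were DMSO wells for no effect and wells without enzyme for full effect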
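Human LDH5 (2 nM) was incubated with 0.06 mM NADH and 0.2 mM pyruvate for 5 min at room temperature in Tris pH 7.4. Remaining NADH was coupled through diaphorase/resazurin, and resorufin fluorescence was read at 0 and 20 min.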
Nrf2 activator – activators of Nrf2 (ARE) signaling; AREc32 ARE-luciferase reporter (MCF7-derived line), luminescence, 24 h; actives 0.31% (n = 410,000); Potency, µM (series often up to 46.1 µM), for the others: at the top dose activation, most hits filed as activators; further: potency means the concentration at half of the fitted maximal effect; % of control where 0% means no effect; nearly all actives have a fitted effect of over 65% in size
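For detection, Steady-Glo was added and plates sat 30 min at RT; before that, AREc32_Fluc cells grown overnight in OPTI-MEM/5% FBS had been treated with 23 nL compound for 24 hr at 37 deg C.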
ERG-DNA inh – inhibitors of human ERG Ets domain-DNA interaction; P11308; fluorescence polarization, His-ERG Ets domain / labelled DNA; Potency, µM (doses to about 76.9 µM), without a hit: at the highest dose FP activity, negative = inhibition, most hits filed as inhibitors; actives 0.028% (n = 370,000); active means well fitted inhibition curve with a large enough effect in the polarisation, with a control signal flat; inconclusive means small, poorly fitted or top-dose-only effect, or effect the other way, or a change in a side signal; inactive means no such curve, though single readings can be large or run the other way; the % refers to the polarisation;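 further: polarization taken with two DNA probes labelled with fluorescein and Texas red; potency means the concentration at half of the fitted maximal effect; % of control where 0% means no effect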
Target sequence (P11308 whole entry, looked up, the tested form may be a part): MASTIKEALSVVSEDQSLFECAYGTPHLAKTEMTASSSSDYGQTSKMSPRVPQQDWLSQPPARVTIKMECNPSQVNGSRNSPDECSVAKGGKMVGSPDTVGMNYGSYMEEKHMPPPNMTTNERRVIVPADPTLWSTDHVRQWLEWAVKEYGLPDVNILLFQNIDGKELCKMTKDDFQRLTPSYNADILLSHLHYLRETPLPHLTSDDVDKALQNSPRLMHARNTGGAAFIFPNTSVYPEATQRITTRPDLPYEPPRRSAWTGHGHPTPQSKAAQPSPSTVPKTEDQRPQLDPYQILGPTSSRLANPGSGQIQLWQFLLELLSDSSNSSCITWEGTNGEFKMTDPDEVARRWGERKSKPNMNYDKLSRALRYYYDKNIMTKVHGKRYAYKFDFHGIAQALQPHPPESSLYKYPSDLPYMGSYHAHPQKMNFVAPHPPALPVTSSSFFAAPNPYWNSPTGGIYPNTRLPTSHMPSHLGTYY
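His-tagged ERG Ets domain (1 uM in the protein solution; 300mM KCl, 50mM Tris-HCl, 1mM EDTA, 1mM DTT, pH 7.5) received compound, then a probe mix of 5 nM fluorescein-DNA and 100nM Texas-615-DNA. Fluorescence polarization was read for both dyes.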
Nrf2 inh – Nrf2 pathway inhibition. Potency, µM (titrated, usually from 46 µM), for inactives: top-dose activity change, negative = inhibition, most hits filed as inhibitors. actives 2.1% (n = 360,000). A549 ARE-Fluc reporter, luciferase luminescence, 18-24 h; further: potency means the concentration at half of the fitted maximal effect; on the % scale 0 is the no-effect control and ±100 the full control effect; nearly all actives have a fitted effect of over 60% in size
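Concentration-response testing used A549 ARE_Fluc cells at 5000 cells/well. Following an 18-24 h compound incubation, viability was read by fluorescence (Ex 405/Em 525) and luciferase output by luminescence.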
* marks the source's active call; other numbers are inactive results; ? = inconclusive; . = no result given; [ ] = dose if it differs, or a comment. Shown are actives, neighbours in structure and some others; about 2.7% of the full set was active somewhere. Unless noted, the call rests on the fitted dose curve; in most records, active means well fitted curve in the direction sought with a large enough effect; inconclusive means small, poorly fitted or top-dose-only effect, or another doubt; inactive means no such curve, though single readings can be large; an effect the other way counts as inactive or inconclusive.

SMILES | ALOX12 inh | A549 viability | LDHA block | Nrf2 activator | ERG-DNA inh | Nrf2 inh
Cn1c(-c2ccccc2)nc2cnc(Nc3cccc(OC(F)(F)F)c3)cc21 | -5% | . | . | . | . | .
CC(NC(=O)C1CCCCC1)c1ccc(NC(=O)C2CC2)cc1 (configuration not stated) | ? | . | 8 | . | . | .
Cc1cc(=O)oc2c(C)c(OCC(=O)NC3CCS(=O)(=O)C3)ccc12 (configuration not stated) | 10% | . | 3 | . | . | .
Cc1nc2nc(NCc3ccc(Cl)cc3)[nH]n2c(=O)c1CCC(=O)Nc1ccc2ccccc2c1 | 36% | . | 0 | . | . | .
Cc1ccc2nc(N3C(=O)C(O)=C(C(=O)c4ccco4)C3c3ccc(C)o3)sc2c1 (configuration not stated) | ? | -23% | 18 | 8% | 32% | 8%
O=C(NC1CC1)c1cccc(NC(=O)C2CC3CCC2C3)c1 (configuration not stated) | 9% | . | -2 | . | . | .
Cc1ccc(C2CC(C(F)(F)F)n3nc(C(=O)NCc4c(C)nn(C)c4C)c(Cl)c3N2)cc1 (configuration not stated) | ? | -29% | 6 | 6% | 11% | 12µM*
Oc1cccc(/C=N/NC(=S)Nc2cccnc2)c1O | 45µM* | -16% | 18 | 11% | 12% | ?
c1ccc2c(-c3nc(-c4ccncc4)no3)cccc2c1 | -14% | 19% | -3 | 25% | -2% | ?
COc1ccc(C(=O)Oc2ccc3c(C)cc(=O)oc3c2C(C)=O)cc1 | -8% | 4% | -1 | 0% | 7% | 9%
COc1cc(OC)c(OC)cc1CNC(=O)c1ccc(COc2ccccc2)cc1 | -12% | -12% | 1 | 1% | 2% | 16µM*
Cc1cc(Nc2sc(C(=O)c3ccc(F)cc3)c(N)c2C(=O)Nc2ccc(F)cc2)ccc1Cl | -17% | 16µM* | 2 | -2% | 1% | .
CCn1cc(C(=O)NCCCN(C)S(C)(=O)=O)c2ccccc21 | 38% | . | 2 | . | . | .
C=CCOc1c(Br)cc(/C=C2/C(=O)ON=C2C)cc1OC | 16µM* | 5% | 4 | 4% | 17% | 7%
CN1C[C@@H](NC(=O)CC(C)(C)CC(=O)O)C[C@H]1c1nc(-c2ccccc2)no1 | 126µM* | . | . | . | . | .
CCOc1ccc(C(=S)NC2CCCCC2)cc1OC | 22µM* | 3% | -12 | 2% | -4% | ?
Cc1cccc(NC(=O)C2CCN(S(=O)(=O)c3cccc4nsnc34)CC2)n1 | 38%[57.4 µM] | -2% | -5 | -1% | -3% | ?
Cc1ccc(C)c(N2CCN(C(=O)Nc3ccc4c(c3)N(C)C(=O)CS4)CC2)c1 | 1% | -5% | 1 | 11% | 6% | 16µM*
O=S(CC(O)c1ccccc1)c1ccccc1 (configuration not stated) | 28µM* | . | -1 | 3% | . | .
COc1cccc2cc(C(=O)Nc3ccc(NC(C)=O)cc3)c(=O)oc12 | 3% | . | -12 | . | . | .
O=C(Nc1nc(-c2cc3ccccc3oc2=O)cs1)c1ccc([N+](=O)[O-])cc1 | ? | . | 8 | . | . | .
COc1ccc(Sc2ccc(/C=C3\C(=O)NN(c4ccccc4)C3=O)o2)cc1 | 28µM* | -5% | -5 | -1% | 1% | -9%
